Assay results from PubChem BioAssay.
Calls of active or inactive are those of the source. Unless noted, no rule for the calls is given here.

How the values were obtained:
[1] = HepG2 liver cancer cell viability effects, profiling panel, resazurin fluorescence, 24 h, PK04 Diversity Set (AID 1172); details: higher = more signal; also: test concentration not given here
[2] = basal S. cerevisiae growth modulation, no modifier, primary screen, OD600, strain BY4716, 24 h, basal condition (AID 1173); details: OD600, 24 h, higher = more signal, called active from +8 up or from −8 down
[3] = MM1S myeloma cell viability, profiling panel, resazurin fluorescence, basal, 24 h, PK04 Diversity Set (AID 1174); details: higher = more signal, called active from +8 up or from −8 down;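 also: MM1S multiple myeloma cell line; test concentration not given here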
[4] = biological target: Dihydroorotate dehydrogenase (quinone), mitochondrial (Plasmodium falciparum (isolate 3D7)) (UniProt Q08210); assay: PfDHODH enzyme inhibitors, primary screen, biochemical, C-terminal His tag, absorbance 600 nm (AID 1175); details: DCIP absorbance 600 nm, higher = more signal, called active from +8 up or from −8 down;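 also: recombinant parasite enzyme with a five histidine tag at its C terminus; test concentration not given here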
[5] = P. aeruginosa biofilm formation inhibitors, primary screen, strain PAO1, LB-PBS medium, absorbance 600 nm (AID 1176); also: test concentration not given here; details: P. aeruginosa PAO1 growth/biofilm, A600, 12 h; higher = more signal
[6] = S. cerevisiae RM11-1a growth modifiers, primary screen, strain RM11-1a, OD600, basal, 24 h (AID 1177); details: OD600, 24 h, higher = more signal, called active from +8 up or from −8 down;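 also: cultures grown under basal conditions with no added stressor; test concentration not given here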
[7] = E. coli acrAB mutant growth effects, primary screen, E. coli filamentation inducers, strain DRC39, OD650, 24 h (AID 1178); details: higher = more signal, called active from +8 up or from −8 down;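 also: growth measured as culture turbidity by optical density at 650 nm; test concentration not given here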
[8] = E. coli acrAB mutant growth effects, primary screen, E. coli filamentation inducers, strain DRC39, OD650, 48 h (AID 1179);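 also: screen aims at cell division blockers that make cells filament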; details: E. coli DRC39 delta-acrAB growth, higher = more signal, called active from +8 up or from −8 down
[9] = RPMI8226 myeloma cell viability, profiling panel, resazurin fluorescence, basal, 24 h, PK04 Diversity Set (AID 1180); details: higher = more signal;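 also: RPMI8826 multiple myeloma cell line at 5000 cells per well; test concentration not given here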
[10] = biological target: E3 ubiquitin-protein ligase XIAP (Homo sapiens) (UniProt P98170); assay: XIAP binders, primary screen, biophysical, small-molecule microarray, fluorescence 635 nm (AID 1181); details: small-molecule microarray binding, higher = more signal;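 also: score merges 667 nm emission and signal to noise over triplicate slides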
Chain of E3 ubiquitin-protein ligase XIAP (Homo sapiens) (P98170 whole entry, looked up): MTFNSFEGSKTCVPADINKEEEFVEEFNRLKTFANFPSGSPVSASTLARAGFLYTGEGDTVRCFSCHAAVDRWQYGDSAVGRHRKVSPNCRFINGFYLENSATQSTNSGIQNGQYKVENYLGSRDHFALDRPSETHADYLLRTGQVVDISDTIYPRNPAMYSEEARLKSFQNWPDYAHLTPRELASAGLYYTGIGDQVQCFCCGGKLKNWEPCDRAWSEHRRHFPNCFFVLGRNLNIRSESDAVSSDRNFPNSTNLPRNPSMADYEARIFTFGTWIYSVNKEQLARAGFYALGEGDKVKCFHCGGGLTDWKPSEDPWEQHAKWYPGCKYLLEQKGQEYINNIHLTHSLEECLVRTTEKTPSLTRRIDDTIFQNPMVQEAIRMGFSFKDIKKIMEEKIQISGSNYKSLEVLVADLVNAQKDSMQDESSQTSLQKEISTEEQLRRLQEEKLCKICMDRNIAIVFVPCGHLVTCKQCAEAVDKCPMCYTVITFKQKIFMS

Chain of Dihydroorotate dehydrogenase (quinone), mitochondrial (Plasmodium falciparum (isolate 3D7)) (Q08210 whole entry, looked up): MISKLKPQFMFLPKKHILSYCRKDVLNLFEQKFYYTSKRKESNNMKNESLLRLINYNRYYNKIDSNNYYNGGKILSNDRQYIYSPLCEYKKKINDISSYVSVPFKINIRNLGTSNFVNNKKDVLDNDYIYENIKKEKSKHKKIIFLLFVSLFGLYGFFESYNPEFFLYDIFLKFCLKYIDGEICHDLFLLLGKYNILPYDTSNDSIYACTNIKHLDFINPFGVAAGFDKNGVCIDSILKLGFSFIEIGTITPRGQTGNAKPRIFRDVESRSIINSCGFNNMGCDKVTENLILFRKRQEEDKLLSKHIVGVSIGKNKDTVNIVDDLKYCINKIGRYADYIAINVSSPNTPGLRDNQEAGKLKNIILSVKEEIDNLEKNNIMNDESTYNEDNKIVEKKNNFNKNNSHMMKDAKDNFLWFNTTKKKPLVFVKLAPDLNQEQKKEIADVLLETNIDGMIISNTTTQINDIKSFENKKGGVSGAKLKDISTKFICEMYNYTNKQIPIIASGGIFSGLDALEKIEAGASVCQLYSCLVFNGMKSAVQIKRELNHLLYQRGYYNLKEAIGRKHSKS

| Compound | z-score [1] | z-score [2] | z-score [3] | composite z-score [4] | z-score [5] | z-score [6] | z-score [7] | z-score [8] | z-score [9] | composite z-score [10] |
| --- | --- | --- | --- | --- | --- | --- | --- | --- | --- | --- |
| COC(=O)[C@H](C)NC(=O)[C@@H](C)CO | -1.1 | -0.0616 (inactive) | -1.15 (inactive) | 0.38 (inactive) | -0.351 (inactive) | 0.312 (inactive) | -1.45 (inactive) | -0.489 (inactive) | -0.855 | -0.102 |
| CCN1C(=O)[C@H]2[C@H]3[C@H](O)[C@H](O)CC(=NOCc4ccccc4)[C@H]3CC[C@H]2C1=O | -0.322 | -0.0753 (inactive) | -0.344 (inactive) | -0.422 (inactive) | 0.164 (inactive) | -0.889 (inactive) | 0.114 (inactive) | 0.293 (inactive) | -0.855 | 0.0785 |
| CC(C)(C)N1C(=O)[C@H]2[C@H]3[C@H](O)[C@H](O)CC(=NO[C@@H]4O[C@H](CO)[C@@H](O)[C@H](O)[C@H]4O)[C@@H]3CC[C@H]2C1=O | -0.332 | -0.597 (inactive) | -0.236 (inactive) | 0.0902 (inactive) | 0.0821 (inactive) | -0.471 (inactive) | 0.398 (inactive) | 0.441 (inactive) | -0.449 | 0.144 |
| C[C@@H]1C=CCC(=O)OC[C@H](C)C(=O)N[C@@H](C)C(=O)OC1 | 0.29 | 0.128 (inactive) | 0.617 (inactive) | 0.474 (inactive) | -0.537 (inactive) | 0.317 (inactive) | 0.6 (inactive) | 0.879 (inactive) | 0.361 | -0.113 |
| O=C1[C@H]2[C@H]3[C@H](O)[C@H](O)CC(=NOCc4ccccc4)[C@@H]3CC[C@H]2C(=O)N1Cc1ccccc1 | 1.38 | -0.148 (inactive) | 0.85 (inactive) | -0.0807 (inactive) | -0.377 (inactive) | -0.118 (inactive) | 0.16 (inactive) | 0.71 (inactive) | 1.17 | 0.0512 |
| CN1C(=O)[C@@]2(CCC(=O)OC(C)(C)C)N=C(c3ccc(OCCCO)cc3)O[C@H]2c2ccccc21 | 0.761 | -1.04 (inactive) | -1.82 (inactive) | -0.281 (inactive) | 0.0279 (inactive) | -0.177 (inactive) | 1.2 (inactive) | 0.767 (inactive) | -1.99 | 0.169 |
| CCOC(=O)C[C@H]1[C@H](OC(=O)c2ccc(C(=O)c3ccccc3)cc2)[C@@H](NC(=O)c2ccc(-c3ccccc3)cc2)c2cc(OCCCO)ccc2N1C(=O)c1ccc2ccccc2n1 | 0.206 | -1.1 (inactive) | 0.38 (inactive) | -1.69 (inactive) | -0.0998 (inactive) | -0.0276 (inactive) | 0.254 (inactive) | 1.23 (inactive) | 0.909 | 0.119 |
| CC(C)C[C@@H]1NC(=O)[C@H]2C[C@@H](C(=O)O)[C@@H](c3ccc(O)cc3)N2C1=O | 0.374 | 0.0437 (inactive) | 0.816 (inactive) | 0.425 (inactive) | -0.86 (inactive) | 1.58 (inactive) | -0.139 (inactive) | -0.456 (inactive) | 0.453 | -0.125 |
| C=CC[C@@H]1C=C[C@H](ON=Cc2ccc(C(=O)N3[C@H](c4ccc(C)cc4)[C@@H](C)CC[C@H]3C(=O)OC)cc2)[C@@H](CO)O1 | 0.456 | -0.0957 (inactive) | -0.435 (inactive) | 0.16 (inactive) | 0.547 (inactive) | 0.674 (inactive) | 0.442 (inactive) | 0.226 (inactive) | 0.0719 | -0.16 |
| O[C@@H](Cc1ccccc1)[C@H]1C2C=CCCC(c3ccccc3)=C2CN1Cc1cccc(Cl)c1 (stereo not given in full) | 0.689 | -3.75 (inactive) | -0.146 (inactive) | 0.426 (inactive) | 1.56 (inactive) | -0.53 (inactive) | 3.04 (inactive) | 1.85 (inactive) | -0.0337 | 0.25 |
| CC(CCN1CCc2nc(-c3ccccc3)c(-c3ccccc3)cc2C1)=NOC(C)CN1CCCCc2nc(C)c(C)cc21 (stereo not given) | -0.0429 | -2.52 (inactive) | -1.07 (inactive) | 0.187 (inactive) | 0.347 (inactive) | -0.609 (inactive) | 0.789 (inactive) | -0.702 (inactive) | -0.747 | -0.0651 |
| CO[C@@H]1COC(=O)CC=C[C@@H](C)[C@@H]2C=C[C@H](O)[C@@H](COC(=O)CCC[C@H]1C)O2 | 0.696 | -1.19 (inactive) | 0.492 (inactive) | -0.24 (inactive) | -0.95 (inactive) | -0.725 (inactive) | 0.118 (inactive) | -0.195 (inactive) | 0.401 | -0.12 |
| Cc1ccc(C2CC=C(C(=O)O)CN2S(=O)(=O)c2ccc(C)cc2)cc1 (stereo not given) | -0.719 | -0.0489 (inactive) | -0.955 (inactive) | 1.23 (inactive) | 0.396 (inactive) | 0.603 (inactive) | -0.799 (inactive) | -1.52 (inactive) | -1.54 | -0.102 |
| C[C@@H](c1ccccc1)N1C(=O)[C@H]2[C@H]3[C@H](O)[C@H](O)CC(=NOC[C@@H](O)COCc4ccco4)[C@@H]3CC[C@H]2C1=O | -0.52 | 0.984 (inactive) | -0.422 (inactive) | 0.407 (inactive) | 0.176 (inactive) | 0.819 (inactive) | -0.892 (inactive) | -0.41 (inactive) | 0.2 | -0.131 |
| C=CC[C@@H]1C=C[C@H](ON=C[C@@H](OC)[C@H](C)C=CCC(=O)OC)[C@@H](CO)O1 | -0.266 | -0.54 (inactive) | -0.709 (inactive) | 0.217 (inactive) | -0.537 (inactive) | 1.17 (inactive) | 0.456 (inactive) | 0.732 (inactive) | -0.707 | 0.32 |
| C=CC[C@@H]1C=C[C@H](ON=C2c3cc(OC)ccc3O[C@H](c3cccc(OC)c3)[C@H]2O)[C@@H](CO)O1 | -1.38 | -0.903 (inactive) | -1.15 (inactive) | -0.726 (inactive) | 0.113 (inactive) | -0.7 (inactive) | 0.57 (inactive) | 0.741 (inactive) | -1.37 | -0.0834 |
| C=C(CCCC)C(=O)CC[C@@H](OC(C)=O)c1cccc(OCCO)c1 | -0.749 | -17.8 (active) | -1.01 (inactive) | -3.64 (inactive) | 0.367 (inactive) | -19.2 (active) | -0.55 (inactive) | -0.528 (inactive) | -1.07 | 0.136 |
| CCN1C(=O)[C@H]2[C@H]3[C@H](O)[C@H](O)CC(=NOCC=C(C)CCC=C(C)C)[C@H]3CC[C@H]2C1=O | -0.337 | -0.327 (inactive) | -0.944 (inactive) | -0.962 (inactive) | 0.164 (inactive) | -0.414 (inactive) | 0.445 (inactive) | 0.314 (inactive) | -1.23 | -0.0988 |
| CC(C)=NOCc1ccc(-c2cc(-c3ccccc3)no2)cc1 | -0.503 | 0.288 (inactive) | -0.284 (inactive) | 0.21 (inactive) | -0.446 (inactive) | -0.194 (inactive) | 0.302 (inactive) | 0.387 (inactive) | -0.424 | 0.103 |
| O=C1C[C@]2(c3ccc([N+](=O)[O-])cc3)C(=O)N(CCN3CCOCC3)c3cc(CO)ccc3[C@H]2N1CC12CC3CC(CC(C3)C1)C2 | -0.0113 | -0.0207 (inactive) | 0.639 (inactive) | -6.92 (inactive) | 0.277 (inactive) | -0.028 (inactive) | 0.577 (inactive) | -0.0127 (inactive) | -0.391 | 0.476 |
| COC(=O)[C@H]1COC(c2ccc(OCCCO)cc2)=N1 | -0.652 | -0.928 (inactive) | 0.107 (inactive) | 0.335 (inactive) | 0.149 (inactive) | -0.286 (inactive) | 0.057 (inactive) | -0.645 (inactive) | 0.492 | -0.103 |
| CO[C@H]1COC(=O)[C@@H]2CCCN2C(=O)CC=C[C@@H](C)[C@H](OC)COC(=O)CC=C[C@@H]1C | 0.233 | -1.16 (inactive) | 0.89 (inactive) | -0.652 (inactive) | 0.696 (inactive) | -2.08 (inactive) | 1.04 (inactive) | 0.375 (inactive) | -0.395 | -0.137 |
| COC(=O)[C@@H]1CCCN1C(=O)[C@@H](C)CO | -0.337 | -1.06 (inactive) | -0.379 (inactive) | -2.93 (inactive) | 0.0372 (inactive) | -0.213 (inactive) | -1.47 (inactive) | -2.18 (inactive) | -0.376 | -0.0415 |
| COc1ccc(CCNC(=O)[C@@H]2c3ccccc3C(=O)N(c3ccc(C)cn3)[C@H]2c2ccc(CO)cc2)cc1 | 0.594 | -0.742 (inactive) | -0.806 (inactive) | -0.204 (inactive) | 0.525 (inactive) | -0.195 (inactive) | 0.0636 (inactive) | -0.113 (inactive) | 1 | -0.267 |
| COc1ccc([Si](C)(C)[C@@H]2[C@@H](CC(=O)N3CCC[C@H]3CO)O[C@]3(C(=O)N(Cc4cccc(N5CCC5=O)c4)c4ccccc43)[C@H]2C)cc1 | -1.1 | -0.0905 (inactive) | -2.64 (inactive) | -3.15 (inactive) | 1.19 (inactive) | 1.03 (inactive) | 0.52 (inactive) | 0.388 (inactive) | -3.51 | -0.152 |
| C#CCCCON=C1C[C@@H](O)[C@@H](O)[C@@H]2[C@@H]3C(=O)N(c4cccc(Oc5ccccc5)c4)C(=O)[C@@H]3CC[C@@H]12 | 0.32 | -1.13 (inactive) | 0.47 (inactive) | 1 (inactive) | -0.601 (inactive) | -0.293 (inactive) | -0.146 (inactive) | -0.0303 (inactive) | 0.868 | 0.0153 |
| CCOC(=O)NN=C1C[C@@H](O)[C@@H](O)[C@@H]2[C@@H]3C(=O)N(CC)C(=O)[C@@H]3CC[C@@H]12 | -0.0886 | 0.398 (inactive) | -0.621 (inactive) | -0.538 (inactive) | -0.331 (inactive) | -0.823 (inactive) | -0.145 (inactive) | -0.325 (inactive) | -0.423 | -0.105 |
